Reference: PubChem BioAssay AID504727 (Broad Institute, 2011)
Calls of active or inactive are those of the source.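 Rule for the calls: active = fitted half-maximal concentration AC50 at or below ten times the highest valid tested dose, with signal falling as DNA is displaced (actives reach about 34 µM in these data); inconclusive = flat fit at moderate signal loss, or poor fit quality; inactive = the rest, including signal rising instead of falling.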

Test: acridine orange-DNA binding displacement – biochemical, fluorescence polarization, cherry-picked samples, set 2, artefact control for KSHV LANA DNA-binding inhibitor project, dose response (AID 504727);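 for activity change, negative = DNA displacement: 0% = median of neutral control wells and -100% = mitoxantrone positive control wells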
Settings: series mostly up to 35 µM; activity change, negative = DNA displacement: at the top concentration

SMILES	activity change, negative = DNA displacement	AC50
C=C1c2cccc(O)c2C(O)=C2C(=O)[C@]3(O)C(O)=C(C(N)=O)C(=O)[C@@H](N(C)C)[C@@H]3[C@@H](O)[C@H]12	5.07% (inactive)	
Cc1cc(-c2nnc(SCC(=O)Nc3ccccc3)n2C)no1	4.5% (inactive)	
Cc1ccc(N(C)C(=O)C2CCCN2S(=O)(=O)c2ccc3c(c2)n(C)c(=O)c(=O)n3C)cc1 (stereo not drawn)	4.43% (inactive)	
O=c1[nH]c2c(s1)C=Nc1ccccc1N2		6.39 µM (active)
COc1ccc(NC(=O)Cc2nnc(SCC(=O)Nc3nccs3)n2C)cc1	4.06% (inactive)	
COc1ccc(C(=O)OCC(=O)NC2CC2)cc1S(=O)(=O)Nc1ccc(C)cc1	4.67% (inactive)	
O=C(OCC(=O)N1N=C(c2ccc(Cl)cc2)CC1c1ccco1)c1cccnc1 (stereo not drawn)	6.32% (inactive)	
COc1cc(SC)ccc1C(=O)Nc1nc(C)cs1	-0.454% (inactive)	
FC(F)(F)c1nnc(-c2ccccc2)nc1N1CCCC1	2.74% (inactive)	
CCCc1cc(=O)oc2cc(C)cc(OCC(=O)O)c12	-6.33% (inactive)	
NC(=O)C1(N2CCCCC2)CCN(Cc2ccc(Br)cc2)CC1	2.94% (inactive)	
Cc1c(Cl)cccc1NS(=O)(=O)c1ccc2c(c1)C1C=CCC1C(c1ccc(C(=O)O)cc1)N2 (stereo not drawn)	-2.24% (inactive)	
O=[N+]([O-])c1cc(-n2cnnn2)ccc1N1CCC(Cc2ccccc2)CC1	-4.6% (inactive)	
Cc1c(NC(=O)CCC2CCCCC2)cc(C(=O)N2CCOCC2)cc1[N+](=O)[O-]	-1.94% (inactive)	
CCCC1(C2CCCC2)NC(=O)NC1=O (stereo not drawn)	4.46% (inactive)	
Nc1nc(C(F)(F)F)cc(=O)[nH]1	1.02% (inactive)	
Cc1cc2nc(SCCN3CCOCC3)[nH]c2cc1C	1.2% (inactive)	
O=C1c2ccccc2C(=O)C1c1ccccn1	-2.43% (inactive)	
CC(=O)NC(C(=O)c1ccccc1)C(=O)c1ccccc1	5.17% (inactive)	

SMILES	activity change, negative = DNA displacement	AC50
CN(C)S(=O)(=O)c1cccc(N2C(=O)CC3(CCCCC3)CC2=O)c1	3.65% (inactive)	
O=C(O)CCN1C(=O)/C(=C\c2ccc(-c3nc4ccccc4s3)o2)SC1=S	13.8% (inactive)	
Cc1ccsc1/C=N/NC(=O)Cc1ccc(Cl)cc1	2% (inactive)	
O=C(O)c1ccc(-n2cccc2/C=C2/SC(=O)N(CC(=O)N3CCCC3)C2=O)cc1	-3.47% (inactive)	
CNc1ccc2c3c(cccc13)C(=O)N(C)C2=O		0.872 µM (active)
CC(C)c1ccc(NC(=O)Cn2c(=O)oc3cccnc32)cc1	1.86% (inactive)	
CN(C)CCNc1ccc2ncn3c4ccc(O)cc4c(=O)c1c23		8.68 µM (active)
CCNc1nc(NC(C)C)nc(NS(=O)(=O)c2ccc(N)cc2)n1	4.91% (inactive)	
Cn1c(=O)c2c(nc(SCC(=O)NCc3ccc4c(c3)OCO4)n2Cc2ccc(Cl)cc2)n(C)c1=O	5.28% (inactive)	
O=C(O)c1ccccc1C1=Nc2ccc(O)cc2Oc2cc(O)ccc21		13.4 µM (active)
CN1C(=O)NC(c2ccccc2[N+](=O)[O-])C2=C1CCCC2=O (stereo not drawn)		29.7 µM (active)
CN1CCN(C(=S)c2ccc(N(C)C)cc2)CC1	3.14% (inactive)	
Cn1c(Cl)c(C(=O)Nc2ccc(Cl)cc2)c2ccccc21	6.6% (inactive)	
Cc1ccc(C)c(N2CCN(C(=O)c3cc4ccccn4n3)CC2)c1	-11.2% (inactive)	
COc1ccc(CNC(=O)C2CCC(CNC(=O)[C@@H]3Cc4ccccc4CN3)CC2)cc1 (stereo partly drawn)	2.09% (inactive)	
Fc1ccc(C2=CC(c3ccc(Br)o3)n3ncnc3N2)cc1 (stereo not drawn)		11.7 µM (active)
Nc1ccc2cc3[nH]c4cc(N)ccc4c3nc2c1		1.48 µM (active)
CCOc1ccccc1N1CCN(C(=O)c2ccc3nc(N)sc3c2)CC1	5.07% (inactive)	
CC[C@@]1(O)C(=O)OCc2c1cc1n(c2=O)Cc2cc3c(CN(C)C)c(O)ccc3nc2-1		3.8 µM (active)
